A short description of assay [1]: reducers of endogenous Her2 protein level, primary screen, SKBR3 breast tumor cells, AlphaScreen, ATP viability (AID 461;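 active means Her2 level under about 52% in both replicate screens, with viability over 70% of control, limit read from the data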;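 on Her2 level: lower value means less Her2 protein in the cells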;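 on viability: percent of carrier control wells set as 100% viability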). Particulars: 18-24 h, measured here: SKBR3 viability, ATP luminescence, at 10 µM. Background: In Alpha technology, singlet oxygen from a donor bead excites a nearby acceptor bead.
The target of assay [2] is Receptor tyrosine-protein kinase erbB-2 (Homo sapiens) (UniProt P04626). The assay is described as above. The settings on record: 18-24 h, at 10 µM, stronger effect = lower value.
Assay [3] is described as follows: SK-BR-3 cell growth inhibitors, pilot screen, 24 h, human (AID 572;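 active means viability at or below 10% of carrier control in both of two separate runs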;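 further: compound exposure lasted between 18 and 24 h rather than exactly 24 h; 100% = carrier-treated control wells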). Particulars: SK-BR-3 viability, CellTiter-Glo luminescence, at 10 µM, stronger effect = lower value. (ATP-based viability assays read luminescence as a measure of living cells.)
The nature of assay [4]: HUVEC growth inhibition – cell-based, human, primary screen (AID 575;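 active means viability at or below 30% in both replicate assays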;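 further: 100% = median of untreated cell wells with 0.1% DMSO on each plate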). Particulars: HUVEC proliferation, CellTiter-Glo luminescence, 72 h; at 10 µM; stronger effect = lower value.
A short description of assay [5]: growth inhibitors of H69AR lung tumor, primary screen, human, duplicate replicates (AID 580;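 active means viability at or under a set limit in both replicates, limit being median viability minus 3 SD, cut at about 48% in these data, passing the limit was not always enough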;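 further: 100% = mean luminescence of untreated wells and 0% = no signal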). Particulars: H69AR lung tumor cells viability, ATP luminescence, 72 h; at 10 µM; stronger effect = lower value.
Assay [6] is described as follows: reversal of MRP1-mediated doxorubicin resistance, pilot screen, H69AR cells, doxorubicin co-treatment (AID 601;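 active means viability loss from added drug above about 55%, and viability with drug at most 40%, in both replicates, limit read from the data, passing the limit was not always enough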). The settings on record: CellTiter-Glo, 72 h, at 10 µM; for differential viability (reversal): stronger effect = higher value.
Assay [7] is described as follows: 384-well plate pilot, post-Golgi transport modulator project, inhibition of yeast transport mutant growth (AID 636; in the data active means inhibition above about 31%). The settings on record: absorbance 615 nm, about 18 h, stronger effect = higher value.
Assay [8] in a line: growth suppression of yeast trafficking mutant, preliminary HTS, modulators of trafficking downstream of Golgi apparatus project, 1536-format plate, OD 615 nm (AID 637; in the data active means inhibition above about 30%). Particulars: yeast transport mutant growth, absorbance 615 nm, 18 h; stronger effect = higher value.
Assay [9] can be described thus: OD615 S. cerevisiae growth inhibition, permissive medium, pilot counter-assay, permissive growth control for S. cerevisiae lifespan shortening project (AID 705;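 active means growth inhibition above 25% in both replicates, a cutoff set 3 SD above the mean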). Particulars: OD615, 24 h, at 10 µM, stronger effect = higher value.
The nature of assay [10]: Restrictive medium S. cerevisiae growth inhibition, OD615, pilot screen of yeast lifespan reduction project, restrictive growth control (AID 706;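 active means growth inhibition above a set limit, 3 SD over mean compound inhibition, in both replicates, cut at about 43% in these data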;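 further: modified DeaD lifespan yeast strain shifted to restrictive glucose medium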). The settings on record: OD615, 48 h, at 10 µM, stronger effect = higher value.
The nature of assay [11]: viability gain of MRP-1-high H69AR cells under doxorubicin, pilot screen, MRP-1 activator project, CellTiter-Glo, duplicate (AID 807;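 active means viability increase at or above a cutoff of the median across tested compounds plus 3 SD, cut at about 8.5% in these data, passing the limit was not always enough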;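 further: compound pretreatment 18-22 h then 72 h combined with doxorubicin; 0% = doxorubicin alone and 100% = vehicle without doxorubicin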). Particulars: H69AR viability with doxorubicin, CellTiter-Glo luminescence; at 10 µM; stronger effect = higher value.
A short description of assay [12]: growth suppression of beta-catenin knockout HCT116, pilot screen, human colon tumor cells (AID 823;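 active means cell viability at or below a set limit in both duplicate runs, the limit being the all-compound median minus 4 SD, cut at about 23% in these data, passing the limit was not always enough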;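 further: 0% = wells killed by 20 µM Hyamine and 100% = untreated DMSO cell wells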). Particulars: CellTiter-Glo, 60 h, at 10 µM, stronger effect = lower value.
The nature of assay [13]: growth suppression of PTEN-deleted HCT116, pilot screen, cell-based, HCT116 clonal line, CellTiter-Glo (AID 824;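 active means viability at or below 27.92% in each of two runs, the all-compound median minus 4 SD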;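 further: 0% = 20 µM Hyamine control and 100% = vehicle cell control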). Particulars: 60 h, at 10 µM, stronger effect = lower value.
A short description of assay [14]: inhibitors of the yeast RAM network, pilot screen, dse1pr::URA3 reporter, 5-FOA selection (AID 869;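 active means inhibition over a set limit, the all-compound mean plus 3 SD, in both replicate runs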;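 further: 0% = DMSO wells with no growth and 100% = 10 µM 1-NA-PP1 with full growth; RAM network block rescues cells from 5-FOA so hits raise OD615 growth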). The settings on record: S. cerevisiae dse1pr::URA3 5-FOA growth, OD615, 2 d; at 10 µM; stronger effect = higher value; strain carries analog-sensitive mutant Cbk1 kinase.
The nature of assay [15]: RAM signaling pathway blockade in yeast – S. cerevisiae, Pdr1DBD-CYC8 efflux-inhibited sensitized strain, primary screen (AID 1298).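 Further: 0% = DMSO untreated cells without growth and 100% = 10 µM 1-NA-PP1 full growth; higher means more yeast growth rescued from 5-FOA killing.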 The settings on record: S. cerevisiae cbk1-as DSE1-URA3 strain, 5-FOA growth OD615, 2 d; at 50 µM; stronger effect = higher value.
Where [16] appears, read: H69AR cells + 2 uM doxorubicin, measured here: viability with 2 uM doxorubicin, stronger effect = lower value.
[17] abbreviates: H69AR cells, compound alone cytotoxicity.

The values that follow come from PubChem BioAssay.

Inconclusive results are not listed. Active and inactive are the calls of the source.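 How the source made its calls, unless noted: active means RAM network inhibition above 8.4% in each of two replicates, 3 SD over the compound average; inconclusive means above 8.4% inhibition in only one replicate; inactive means 8.4% inhibition or less in each replicate.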

Sequence of Receptor tyrosine-protein kinase erbB-2 (Homo sapiens) (P04626 whole entry, looked up): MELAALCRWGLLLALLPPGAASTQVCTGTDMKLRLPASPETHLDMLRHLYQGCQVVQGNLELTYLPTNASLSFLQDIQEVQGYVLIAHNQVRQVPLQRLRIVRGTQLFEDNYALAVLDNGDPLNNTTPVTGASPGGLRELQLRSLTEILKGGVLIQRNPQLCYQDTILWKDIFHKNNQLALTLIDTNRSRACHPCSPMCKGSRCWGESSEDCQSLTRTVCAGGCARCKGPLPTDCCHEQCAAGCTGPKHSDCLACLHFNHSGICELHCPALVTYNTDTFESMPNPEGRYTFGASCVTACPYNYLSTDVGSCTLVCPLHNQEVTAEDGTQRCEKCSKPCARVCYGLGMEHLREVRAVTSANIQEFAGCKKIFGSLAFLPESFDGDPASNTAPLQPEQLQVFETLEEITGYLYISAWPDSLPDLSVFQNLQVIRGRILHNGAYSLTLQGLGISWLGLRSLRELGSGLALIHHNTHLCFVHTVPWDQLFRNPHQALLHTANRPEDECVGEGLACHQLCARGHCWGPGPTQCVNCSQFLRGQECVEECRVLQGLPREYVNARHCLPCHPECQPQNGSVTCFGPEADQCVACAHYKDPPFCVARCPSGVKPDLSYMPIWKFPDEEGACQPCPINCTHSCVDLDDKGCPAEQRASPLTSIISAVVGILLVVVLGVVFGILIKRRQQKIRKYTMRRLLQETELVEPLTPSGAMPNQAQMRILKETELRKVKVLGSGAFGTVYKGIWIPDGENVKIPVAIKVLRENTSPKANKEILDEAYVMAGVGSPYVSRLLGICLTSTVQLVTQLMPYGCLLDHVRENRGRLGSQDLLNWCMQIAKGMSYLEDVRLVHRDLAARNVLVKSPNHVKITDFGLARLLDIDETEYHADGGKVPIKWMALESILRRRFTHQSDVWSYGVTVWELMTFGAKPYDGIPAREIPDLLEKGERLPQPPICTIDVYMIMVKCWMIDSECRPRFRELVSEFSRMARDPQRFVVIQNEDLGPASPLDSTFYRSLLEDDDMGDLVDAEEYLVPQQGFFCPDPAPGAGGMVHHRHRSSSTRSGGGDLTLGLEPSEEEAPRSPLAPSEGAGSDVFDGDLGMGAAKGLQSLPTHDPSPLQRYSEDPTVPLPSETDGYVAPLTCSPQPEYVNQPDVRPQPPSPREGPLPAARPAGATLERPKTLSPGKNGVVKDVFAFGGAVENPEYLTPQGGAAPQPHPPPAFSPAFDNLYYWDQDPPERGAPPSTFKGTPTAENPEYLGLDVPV

Consider `COc1cccc(C2=NOC(C(=O)Nc3cc(C)nn3-c3ccccc3)C2)c1OC` (stereo not given), for which the viability (commonly a read-out of living cells in per cent, often relative to untreated cells) is 93% in assay [1]; 93% (inactive) in assay [3]; 68.7% (inactive) in assay [4]; 28.6% (active) in [5]; 72.5% in assay [6] (setting [16]); 28.6% in [6] (setting [17]). Further, the viability in assay [12] was 68.3% (inactive); in [13], 60.2% (inactive). The Her2 level in [2] is 91% (inactive). In [6] (H69AR cells + 2 uM doxorubicin), the differential viability (reversal) was -43.9% (inactive). Further, the inhibition – broadly, the drop in the measured response relative to a control, in per cent – in assay [7] is 2.31% (inactive); in assay [8], -1.83% (inactive); in [14], 2.12% (inactive). Moreover, the results for the growth inhibition in [9] and in assay [10] were 1.31% (inactive) and 12% (inactive), respectively. Besides, in assay [11], the viability increase is -5.04% (inactive). The RAM network inhibition in [15] is -0.06% (inactive).

As for `Cn1cc(C2NC(=O)c3c(sc4c3CCCC4)N2)c2ccccc21` (stereo not given), the viability in [1] was 99%; in assay [3] it was 99% (inactive); in assay [4], 61.9% (inactive); in assay [5] it was 64.9% (inactive); in [6] (setting [16]), 60.4%; in [6] (setting [17]) it was 64.9%. For the same molecule, the viability is 101% (inactive) in [12] and 90.8% (inactive) in assay [13]. For the same molecule, in assay [2], the Her2 level was 78.5% (inactive). Besides, the differential viability (reversal) in assay [6] (H69AR cells + 2 uM doxorubicin) is 4.49% (inactive). Moreover, the inhibition in [7] was 1.6% (inactive); in assay [8], 5.17% (inactive); in assay [14], 0.64% (inactive). The growth inhibition in assay [9] was -6.96% (inactive); in assay [10] it was 2.46% (inactive). In addition, the viability increase in [11] is -2.92% (inactive). Further, in assay [15], the RAM network inhibition was 2.82% (inactive).

For `Cc1cc(OCC(=O)NCCO)cc(C)c1Cl`, the viability in [1] was 99%; in [3], 99% (inactive); in assay [4], 76% (inactive); in [5] it was 96.4% (inactive); in assay [6] (setting [16]) it was 87.6%; in [6] (setting [17]) it was 96.4%. Besides, the viability in assay [12] is 99.1% (inactive); in [13] it was 99.6% (inactive). Moreover, the Her2 level in assay [2] is 120% (inactive). Also, in assay [6] (H69AR cells + 2 uM doxorubicin), the differential viability (reversal) was 8.84% (inactive). The inhibition was 1.56% (inactive) in assay [7], -1.67% (inactive) in assay [8] and 1.37% (inactive) in [14]. Further, the growth inhibition in [9] is -15% (inactive); in assay [10] it was 0.385% (inactive). The viability increase in [11] is -0.21% (inactive). Besides, the RAM network inhibition in assay [15] was 6.24% (inactive).

For the molecule `Cc1ccc(N(C)C(=O)N2CCN(c3ccccn3)CC2)cc1`, the viability in assay [1] is 94.5%; in assay [3] it was 94.5% (inactive); in assay [4], 109% (inactive); in [5], 98.2% (inactive); in assay [6] (setting [16]) it was 90.7%; in assay [6] (setting [17]), 98.2%. For the same molecule, the values for the viability in assay [12] and in assay [13] were 97.6% (inactive) and 97.1% (inactive), respectively. Further, in assay [2], the Her2 level is 112% (inactive). Also, the differential viability (reversal) in [6] (H69AR cells + 2 uM doxorubicin) is 7.52% (inactive). Moreover, the inhibition in assay [7] was 2.27% (inactive); in assay [8], -0.5% (inactive); in assay [14], 1.14% (inactive). Besides, the figures for the growth inhibition in [9] and in [10] were 0.955% (inactive) and 5.44% (inactive), respectively. Moreover, the viability increase in assay [11] is -1.03% (inactive). For the same molecule, the RAM network inhibition in assay [15] was -0.55% (inactive).

As for `CC1Cc2ccccc2N1C(=O)C12CCC(C)(C(=O)C1)C2(C)C` (stereo not given), the viability is 136% in assay [1]; 136% (inactive) in [3]; 92.6% (inactive) in assay [4]; 82.1% (inactive) in [5]; 74.3% in assay [6] (setting [16]); 82.1% in [6] (setting [17]). Also, the viability in [12] was 85% (inactive); in assay [13], 89.9% (inactive). Further, the Her2 level in [2] was 123% (inactive). In assay [6] (H69AR cells + 2 uM doxorubicin), the differential viability (reversal) is 7.82% (inactive). In addition, the inhibition is -5.47% (inactive) in assay [7], -4.84% (inactive) in [8] and 0.8% (inactive) in [14]. Further, the growth inhibition was -23.2% (inactive) in assay [9] and -14.9% (inactive) in assay [10]. The viability increase in assay [11] was -0.66% (inactive). For the same molecule, in assay [15], the RAM network inhibition is 6.06% (inactive).
